Data as given in PubChem BioAssay AID493073 (Broad Institute, 2011).
In all, about 1,200 compounds went through this assay and about 810 (68%) were called active. No rule for the calls is given here. So high a share suggests a set chosen from earlier hits. These entries were drawn from the full list. Results with a measured potency or affinity are listed apart.

Assay: reducers of TRPM1 reporter luminescence, concentration series – cell-based, SK-MEL-5, cherry-picked, set 3, MITF inhibitor project, dose response (AID 493073)
Settings: SK-MEL-5 TRPM1 promoter luciferase, 24 h; series mostly up to 35 µM

outcome, inactive:
CC(=O)Nc1ccc2c(c1)ncn2-c1ccccc1, O=C1c2ccccc2CN1c1ccccc1, N#Cc1cnc2sc3ccccc3n2c1=N, CC1(C)CC(=O)c2cnc(N3CCc4ccccc43)nc2C1, O=C(NCCSc1ccccc1)c1ccccc1F, COc1ccc(-c2nc3n(c2C)Cc2ccccc2-3)cc1, COc1ccc(-c2cc(-c3ccccc3O)[nH]n2)cc1OC, COc1ccc(C(=O)Nc2nc3ccc(OC)cc3s2)cc1, CCOC(=O)c1ccc(NC(=O)c2ccnn2C)cc1, Cc1ccc(NC(=O)c2ccc(OCC3CCCO3)cc2)c(C)c1 (stereo not given), CCOC(=O)c1ccc(NC(=O)CC2SCCNC2=O)cc1 (stereo not given), CCCOc1ccc(C(=O)Nc2ccc3c(c2)OCCO3)cc1, COc1cc(/C=N/N=C(N)N)ccc1OCc1ccc(Cl)cc1, Cc1ccc2nc(-c3ccncc3)[nH]c2c1, CC(=O)N/C(N)=N/c1nc(=O)c2ccccc2s1, CCOc1ccc(N(CC(=O)Nc2ccc(OC)cc2)S(C)(=O)=O)cc1, COc1ccc(NC(=O)c2scc(S(=O)(=O)C(C)C)c2N)cc1, COc1ccc(/C=N/NC(=O)Cc2cccs2)cc1, CCSc1nc2c(cnn2-c2ccccc2)c(=O)n1N, Nc1c(-c2ccc(Cl)cc2)nnn1-c1ccccc1, CCn1nccc1C(=O)Nc1ccc(C)c(C)c1, O=C(CCNc1ccccc1)c1ccc2c(c1)OCO2, O=C(Nc1ccc(F)c(Cl)c1)c1ccc2c(c1)OCO2, O=C(Cn1cnc2ccccc2c1=O)Nc1ccc2c(c1)OCCO2, C=CCn1cccc(C(=O)Nc2ccc(C)c(Cl)c2)c1=O, Cc1cccc(N(O)C(=O)Nc2cccc(Cl)c2)c1, CC(O)CNC(=O)C1CCN(Cc2ccc(OCc3ccccc3)cc2)CC1 (stereo not given), Nc1nc2ccccc2n1/N=C/c1ccc(-c2ccccc2)o1, Cc1c(/C=C/C(=O)c2ccc(Cl)s2)cnn1C, CCCCOC(=O)Nc1ccc2c(C)cc(=O)oc2c1, Cc1ccc(NC(=O)c2cc(-c3cccs3)on2)cc1, Cc1cc(C)c2sc(N(CCCN(C)C)C(=O)COc3ccc(Cl)cc3)nc2c1, Cc1ccc2nc(N(CCCN(C)C)C(=O)c3ccc4c(c3)CCCC4)sc2c1, CC(=O)N/C(N)=N/c1nc2cc(C)ccc2o1, CCOC(=O)c1cn2nc(Oc3ccccc3)ccc2n1, Cc1cn(CCC(=O)Nc2ccccc2N2CCOCC2)c2ccccc12, Clc1c(-c2ccccc2)nc2ccccn12, C=CCNC(=O)Cn1nnc(-c2ccc(-c3ccc(OC)cc3)cc2)n1, CCOC(=O)CSc1nc2cc(OCC)ccc2cc1C#N, O=C(Cn1cnc2c(oc3ccccc32)c1=O)c1ccccc1, c1ccc(Cc2cc(-c3ccccc3)on2)cc1, O=[N+]([O-])c1c(NCCCO)cc(Sc2ccc(Cl)cc2)c2nonc12, CC1CC2(C)Oc3ccccc3CC2C(C)C1CNCCCN(C)C (stereo not given), O=[N+]([O-])c1cccc(/C=N/Nc2ncc(Br)cn2)c1, Cc1cc(C)c2c(N)c(C(=O)N/N=C/c3cccnc3)sc2n1, Cc1ccc(NC(=O)c2cc3cccc([N+](=O)[O-])c3[nH]2)cc1, O=C(CC(=O)c1ccccc1)Nc1ccccn1, N/C(CS(=O)(=O)c1ccccn1)=N\OC(=O)c1ccccc1Cl, COc1ccc(NC(=O)c2cc3ccccc3[nH]2)cc1, COC(=O)[C@@H](C)NC(=O)c1ccc2oc(CCc3ccccc3)nc2c1
